Each structure is given as a SMILES string. The panel holds about 83,000 compounds, 20% with a hit somewhere; the sample as a whole holds those more often.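 The test compound was applied at a single concentration to cells in 96-well plates for 48 hours, and percent growth was recorded.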 Values without a mark were called inactive. Calls of active or inactive are those of the source. Rule for the calls: active = growth percent below 10; inactive = the rest.

One assay relates to A549/ATCC NSCLC. The assay can be described thus: NCI-60 one-dose screen, 48 h (100 = growth as untreated, 0 = no growth, -100 = all killed). The settings on record: 10 µM unless noted.
For `CC(C)[C@@H]1NC(=O)[C@]2(C)CSC(=N2)c2csc(n2)CNC(=O)C[C@@H](/C=C/CCS)OC1=O`, the growth was -15.1% (active).

As to `Clc1cccc(Cl)c1Cl`, the growth is 85.9%.

With `O=C(CC1(O)C(=O)Nc2ccc(Cl)cc21)c1ccc(C(=O)NCC2CCC3(CC2)OOC2(CCCCC2)OO3)cc1` (stereo not drawn), the growth is -55.4% (active).

For the compound `COc1ccc(C(O)(C(=O)O)c2ccc(OC)cc2)cc1`, the growth is 71.6%.

In the case of `CCn1c2ccccc2c2cc(C(=O)c3ccc(C)c4ccccc34)ccc21`, the growth was 6.07% (active).

With `COC(=O)[C@]12CCC(C)(C)C[C@H]1[C@H]1C(=O)C[C@@H]3[C@@]4(C)C[C@@]5(CC(C)(C)[C@@H]4CC[C@@]3(C)[C@]1(C)CC2)OO[C@@](C)(C(F)(F)F)O5`, the growth is 98%.

For `CC[C@]12C=CCN3CC[C@@]4(c5ccc(OC)cc5N(C)[C@H]4[C@@](O)(C(=O)OC)[C@@H]1OC(=O)CCCC[P+](c1ccccc1)(c1ccccc1)c1ccccc1)[C@@H]32`, the growth is 22.1%.

Regarding `CCCCCCCCOC(=O)CCN1CC1`, the growth was 99.1%.

As for `CC1[C@H](C)OC(=O)CC(O)CC(O)CC(O)CCC(O)C(O)C[C@]2(O)CC(O)C(C(=O)O)C(CC(OC3O[C@H](C)[C@@H](O)[C@H](N)[C@@H]3O)/C=C/C=C/C=C/C=C/CC/C=C/C=C/[C@H](C)[C@H]1O)O2` (stereo partly drawn), the growth was 97.8%.

Consider `c1cc2c(c3c1CCNC3)OCO2`, for which the growth is 66%.

In the case of `Cc1ccc(N2COOC3(OOC2)C2CC4CC(C2)CC3C4)cc1`, the growth was 98.7%.

As to `O=C(CC1(O)C(=O)N(Cc2ccccc2)c2ccc(Br)cc21)c1ccc(C(=O)NCC2CCC3(CC2)OOC2(CCCCC2)OO3)cc1` (stereo not drawn), the growth is -61.1% (active).

Take `C[C@@H]1C[C@@]2(C)[C@@H](CC[C@@H]3[C@@H]2CC[C@]2(C)C(=O)CC[C@@H]32)CC1=O`: the growth is 82.7%.

Consider `CCN(CC)c1ccc2c(c1)OC(N)=C(C#N)C2c1cc(OC)c2c(c1)OCO2` (stereo not drawn), for which the growth is 19.8%.

As for `O=P(Oc1ccc(Cl)cc1)(N1CC1)N1CC1`, the growth is 60.2%.

With `O=[N+]([O-])c1cc(I)cc([N+](=O)[O-])c1`, the growth is 99.5%.

For the compound `CC(=O)O[C@H](C[C@H](C(C)C)N(C)C(=O)[C@@H](NC(=O)[C@H]1CCCCN1C)C(C)(C)C)c1nc(C(=O)N[C@@H](Cc2ccccc2)C[C@H](C)C(=O)O)cs1`, the growth is 9.66% (active).

Regarding `CC[C@H](C)[C@H](NC(=O)[C@H]1CCCCN1C)C(=O)N(C)[C@H](C[C@@H](O)c1nc(C(=O)N[C@@H](Cc2ccccc2)C[C@H](C)C(=O)O)cs1)C(C)C`, the growth is 87.1%.

For `CN1CCC(O)(c2ccc(F)cc2)C(C(=O)c2ccc(F)cc2)C1` (stereo not drawn), the growth was 101%.

Turning to `O=C1NC(=O)C(=Cc2cccn2CCCCCn2c3ccccc3c(=O)c3ccccc32)C(=O)N1`, the growth was 100%.

For `COC(=O)[C@@H](C[C@H](Cc1ccccc1)NC(=O)c1csc([C@@H](C[C@H](C(C)C)N(C)C(=O)[C@@H](NC(=O)[C@H]2CCCCN2C)C(C)C)OC(C)=O)n1)NC(=O)OCc1ccccc1`, the growth is 14.1% [9.5 µM].

For the compound `CN(C)CCCOc1ccc2c(c1)c(C(=O)C(=O)NCCO)cn2Cc1ccccc1`, the growth was 105%.

With `COc1cc(C=Nc2cc(Cl)cc(Cl)c2)ccc1N(CCCl)CCCl`, the growth is 91.9%.

As to `CCOC(=O)N[C@H]1CCc2c(Br)c(OC)c(OC)c(OC)c2-c2ccc(SC)c(=O)cc21`, the growth was 20.9%.

As for `C/C(CC(C)(C)N1CC1)=N\NC(=O)Nc1cccc2ccccc12`, the growth is 63%.

As for `C[C@]12CCc3sc(-c4ccccc4O)nc3C1=CC[C@@H]1[C@@H]2CC[C@]2(C)C(=O)CC[C@@H]12`, the growth was 103%.

In the case of `CC[C@H](C)[C@H](NC(=O)[C@H]1CCCCN1C)C(=O)N(C)[C@H](CC(=O)c1nc(C(=O)N[C@@H](Cc2ccccc2)C[C@H](C)C(=O)O)cs1)C(C)C`, the growth is 94.8%.

Turning to `COc1cccc(/C=C/[N+](=O)[O-])c1`, the growth was 61.2%.

Take `O=C1CC2(CC3(Cl)C(Cl)=C(Cl)C2(Cl)C3(Cl)Cl)C(=O)O1` (stereo not drawn): the growth was 105%.

For `CC12CCC3C(CCC4=CC(=O)CCC43CF)C1CCC2=O` (stereo not drawn), the growth was 99.3%.

Consider `Nc1ccc(-c2nc3cc(F)ccc3[se]2)cc1F`, for which the growth was 39.9%.

In a further assay the test system is 786-0 renal. The description is as above. The settings on record: 10 µM unless noted.
Turning to `COc1cc2c(=O)n(C3CCCCCCC3)c3c4cc[nH]c4ncc3c2cc1OC`, the growth was 31.2%.

On to `C1CCC([PH+](C2CCCCC2)C2CCCCC2[PH+](C2CCCCC2)C2CCCCC2)CC1.[Au].[CH-]1CCCCC1CC1CCCC[N-]1` (stereo not drawn), for which the growth was -89.6% (active).

With `CCCCN1CCCC[C@@H]1C(=O)N[C@H](C(=O)N(C)[C@H](C[C@@H](OC(C)=O)c1nc(C(=O)NC2CCC(C(=O)OC)CC2)cs1)C(C)C)C(C)C` (stereo partly drawn), the growth is 36.7%.

For `CS(=O)(=O)CCN1CC2CCCC(C2)C1`, the growth was 95.6%.

As to `COC(=O)[C@@H](C)C[C@H](Cc1ccccc1)NC(=O)c1nc([C@@H](C[C@H](C(C)C)N(C)C(=O)[C@@H](NC(=O)[C@H]2CCCCN2C)C(C)C)OC(C)=O)sc1C(C)C`, the growth was -6.11% (active).

With `C=CC[Se]C(=O)c1ccccc1OC(C)=O`, the growth was -7.14% (active).

As to `CC(C)[C@@H]1NC(=O)[C@]2(C)CSC(=N2)c2csc(n2)CNC(=O)C[C@@H](/C=C/CCS)OC1=O`, the growth is 10.2%.

For `Clc1cccc(Cl)c1Cl`, the growth was 96.1%.

`O=C(CC1(O)C(=O)Nc2ccc(Cl)cc21)c1ccc(C(=O)NCC2CCC3(CC2)OOC2(CCCCC2)OO3)cc1` (stereo not drawn): the growth was -65.6% (active).

As for `COc1ccc(C(O)(C(=O)O)c2ccc(OC)cc2)cc1`, the growth was 94.8%.

`CCn1c2ccccc2c2cc(C(=O)c3ccc(C)c4ccccc34)ccc21`: the growth is 17.6%.

As to `COC(=O)[C@]12CCC(C)(C)C[C@H]1[C@H]1C(=O)C[C@@H]3[C@@]4(C)C[C@@]5(CC(C)(C)[C@@H]4CC[C@@]3(C)[C@]1(C)CC2)OO[C@@](C)(C(F)(F)F)O5`, the growth was 97.8%.

For `CC[C@]12C=CCN3CC[C@@]4(c5ccc(OC)cc5N(C)[C@H]4[C@@](O)(C(=O)OC)[C@@H]1OC(=O)CCCC[P+](c1ccccc1)(c1ccccc1)c1ccccc1)[C@@H]32`, the growth is 57.2%.

Regarding `CCCCCCCCOC(=O)CCN1CC1`, the growth was 107%.

As for `CC1[C@H](C)OC(=O)CC(O)CC(O)CC(O)CCC(O)C(O)C[C@]2(O)CC(O)C(C(=O)O)C(CC(OC3O[C@H](C)[C@@H](O)[C@H](N)[C@@H]3O)/C=C/C=C/C=C/C=C/CC/C=C/C=C/[C@H](C)[C@H]1O)O2` (stereo partly drawn), the growth was 105%.

On to `c1cc2c(c3c1CCNC3)OCO2`, for which the growth was 96.2%.

As to `Cc1ccc(N2COOC3(OOC2)C2CC4CC(C2)CC3C4)cc1`, the growth is 96.1%.

Regarding `O=C(CC1(O)C(=O)N(Cc2ccccc2)c2ccc(Br)cc21)c1ccc(C(=O)NCC2CCC3(CC2)OOC2(CCCCC2)OO3)cc1` (stereo not drawn), the growth was -70.7% (active).

Consider `C[C@@H]1C[C@@]2(C)[C@@H](CC[C@@H]3[C@@H]2CC[C@]2(C)C(=O)CC[C@@H]32)CC1=O`, for which the growth is 93.2%.

For `CCN(CC)c1ccc2c(c1)OC(N)=C(C#N)C2c1cc(OC)c2c(c1)OCO2` (stereo not drawn), the growth was 15.5%.

With `O=P(Oc1ccc(Cl)cc1)(N1CC1)N1CC1`, the growth was 84.5%.

Consider `O=[N+]([O-])c1cc(I)cc([N+](=O)[O-])c1`, for which the growth was 112%.

Regarding `CC(=O)O[C@H](C[C@H](C(C)C)N(C)C(=O)[C@@H](NC(=O)[C@H]1CCCCN1C)C(C)(C)C)c1nc(C(=O)N[C@@H](Cc2ccccc2)C[C@H](C)C(=O)O)cs1`, the growth is 11.1%.

Take `CC[C@H](C)[C@H](NC(=O)[C@H]1CCCCN1C)C(=O)N(C)[C@H](C[C@@H](O)c1nc(C(=O)N[C@@H](Cc2ccccc2)C[C@H](C)C(=O)O)cs1)C(C)C`: the growth is 90.2%.

Regarding `CN1CCC(O)(c2ccc(F)cc2)C(C(=O)c2ccc(F)cc2)C1` (stereo not drawn), the growth is 102%.

`O=C1NC(=O)C(=Cc2cccn2CCCCCn2c3ccccc3c(=O)c3ccccc32)C(=O)N1`: the growth was 99%.

As for `COC(=O)[C@@H](C[C@H](Cc1ccccc1)NC(=O)c1csc([C@@H](C[C@H](C(C)C)N(C)C(=O)[C@@H](NC(=O)[C@H]2CCCCN2C)C(C)C)OC(C)=O)n1)NC(=O)OCc1ccccc1`, the growth is 15.8% [9.5 µM].

On to `CN(C)CCCOc1ccc2c(c1)c(C(=O)C(=O)NCCO)cn2Cc1ccccc1`, for which the growth was 93.3%.

For `COc1cc(C=Nc2cc(Cl)cc(Cl)c2)ccc1N(CCCl)CCCl`, the growth was 107%.

On to `CCOC(=O)N[C@H]1CCc2c(Br)c(OC)c(OC)c(OC)c2-c2ccc(SC)c(=O)cc21`, for which the growth was 9.3% (active).

For `C/C(CC(C)(C)N1CC1)=N\NC(=O)Nc1cccc2ccccc12`, the growth was 70.4%.

With `C[C@]12CCc3sc(-c4ccccc4O)nc3C1=CC[C@@H]1[C@@H]2CC[C@]2(C)C(=O)CC[C@@H]12`, the growth is 102%.

For `CC[C@H](C)[C@H](NC(=O)[C@H]1CCCCN1C)C(=O)N(C)[C@H](CC(=O)c1nc(C(=O)N[C@@H](Cc2ccccc2)C[C@H](C)C(=O)O)cs1)C(C)C`, the growth was 89.7%.

As to `COc1cccc(/C=C/[N+](=O)[O-])c1`, the growth is 54.6%.

`O=C1CC2(CC3(Cl)C(Cl)=C(Cl)C2(Cl)C3(Cl)Cl)C(=O)O1` (stereo not drawn): the growth was 96.3%.

As for `CC12CCC3C(CCC4=CC(=O)CCC43CF)C1CCC2=O` (stereo not drawn), the growth was 106%.

In the case of `Nc1ccc(-c2nc3cc(F)ccc3[se]2)cc1F`, the growth is 101%.
